# Results: the supplement of paper PMC12024424
# Counter-ions that a name gives are not always drawn.
# Test system: Staphylococcus aureus Sa2 (MRSA, cystic fibrosis isolate)
# Experiment: growth reduction vs untreated control (OD550); higher = stronger antibacterial activity
# Settings: 0.1 mM; 24 h
# Method: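 Single-dose screen of the MedChem Express Drug Repurposing Library (0.1 mM, 1% DMSO) against planktonic MRSA S. aureus Sa2 (CF isolate) in TSB in 96-well plates, 37 °C aerobic, 24 h. Assays were run in triplicate and repeated twice.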
row,SMILES,growth reduction [%]
1,COc1cc([C@@H]2c3cc4c(cc3[C@@H](O[C@@H]3O[C@@H]5CO[C@@H](c6cccs6)O[C@H]5[C@H](O)[C@H]3O)[C@H]3COC(=O)[C@H]23)OCO4)cc(OC)c1O [Teniposide],100
2,O=C(NCC12CC3CC(CC(C3)C1)C2)c1cc(CCCNCCCO)ccc1Cl [AZD9056 (hydrochloride)],100
3,CNC(=O)c1cc(Oc2ccc(NC(=O)Nc3ccc(Cl)c(C(F)(F)F)c3)c(F)c2)ccn1 [Regorafenib (Hydrochloride)],100
4,Oc1c(Cl)cc(Cl)cc1Sc1cc(Cl)cc(Cl)c1O [Bithionol],99.2
5,Nc1ccc2cc3ccc(N)cc3nc2c1 [Proflavine (hemisulfate)],100
6,Cc1ncc(NC(=O)c2ccc(CN3CCN(C)CC3)c(C(F)(F)F)c2)cc1Nc1nccc(-c2cccnc2)n1 [Flumatinib],100
7,Cc1cc(OCCCS(C)(=O)=O)cc(C)c1-c1cccc(COc2ccc3c(c2)OC[C@H]3CC(=O)O)c1 [Fasiglifam],100
8,CC(=O)O[C@@H]1CC[C@@]2(C)[C@@H](CC[C@]3(C)[C@@H]2C(=O)C=C2[C@@H]4[C@@H](C)[C@H](C)CC[C@]4(C)CC[C@]23C)[C@@]1(C)C(=O)O,100
9,O/N=c1\cc(-c2cc3sccc3cn2)oc2ccc(CCCN3CCOCC3)cc12 [Foliglurax (monohydrochloride)],100
10,c1ccc(-c2ccc(C(c3ccccc3)n3ccnc3)cc2)cc1 (stereo not drawn) [Bifonazole],100
11,Clc1ccc(C(c2ccccc2Cl)C(Cl)Cl)cc1 (stereo not drawn) [Mitotane],100
12,OCCN1CCN(CC/C=C2/c3ccccc3Sc3ccc(C(F)(F)F)cc32)CC1 [Flupentixol dihydrochloride],100
13,O=C(O)c1ccc2nc(-c3cc(Cl)cc(Cl)c3)oc2c1 [Tafamidis],99.5
14,N[C@@H](Cc1cc(I)c(Oc2cc(I)c(O)c(I)c2)c(I)c1)C(=O)O [L-Thyroxine (sodium salt pentahydrate)],100
15,COc1ccc2c(c1OCc1ccccc1)C[C@@H](C(=O)O)N(C(=O)C(c1ccccc1)c1ccccc1)C2 [Olodanrigan],95.1
16,Clc1ccc(CCC(Cn2ccnc2)Sc2c(Cl)cccc2Cl)cc1 (stereo not drawn) [Butoconazole (nitrate)],100
17,C=C[C@@](C)(/C=C/c1ccc(O)cc1)CCC=C(C)C [Bakuchiol],100
18,O=C(CCCCCCNC(=O)c1cnc(N(c2ccccc2)c2ccccc2)nc1)NO [Ricolinostat],100
19,CC(C)(C)c1cc(C(C)(C)C)c(NC(=O)c2c[nH]c3ccccc3c2=O)cc1O [Ivacaftor],95.3

row,SMILES,growth reduction [%]
1,CCCCc1oc2ccc(NS(C)(=O)=O)cc2c1C(=O)c1ccc(OCCCN(CCCC)CCCC)cc1 [Dronedarone],96.5
2,O=C(O)Cc1cc(I)c(Oc2ccc(O)c(I)c2)c(I)c1 [Tiratricol],100
3,CCCCc1oc2ccc(NS(C)(=O)=O)cc2c1C(=O)c1ccc(OCCCN(CCCC)CCCC)cc1 [Dronedarone (Hydrochloride)],92.6
4,CO[C@H](C(=O)[C@@H](O)[C@@H](C)O)[C@@H]1Cc2cc3cc(O[C@H]4C[C@@H](O[C@H]5C[C@@H](O)[C@H](O)[C@@H](C)O5)[C@H](O)[C@@H](C)O4)c(C)c(O)c3c(O)c2C(=O)[C@H]1O[C@H]1C[C@@H](O[C@H]2C[C@@H](O[C@H]3C[C@](C)(O)[C@H](O)[C@@H](C)O3)[C@@H](O)[C@@H](C)O2)[C@H](O)[C@@H](C)O1 [Plicamycin],99.6
5,Cc1cc2c(cc1CC(=O)c1sccc1S(=O)(=O)Nc1onc(C)c1Cl)OCO2 [Sitaxsentan (sodium)],98
6,O=C(O)CNC(=O)c1c(=O)cc(CCc2ccccc2)n2[nH]cnc12 [Enarodustat],93.3
7,O=C(O)c1ccc2c(c1)CCCC(c1ccc(Cl)cc1Cl)=C2c1ccc(O[C@H]2CCN(CCCF)C2)cc1,100
8,CC(C)(C)C(=O)Oc1ccc(S(=O)(=O)Nc2ccccc2C(=O)NCC(=O)O)cc1 [Sivelestat (sodium)],92.9
9,CC(C)OC(=O)CCC/C=C\C[C@@H]1[C@@H](/C=C/[C@@H](O)COc2cccc(C(F)(F)F)c2)[C@H](O)C[C@@H]1O [Travoprost],100
10,O=C(O)Cc1ccccc1Nc1c(Cl)cccc1Cl [Diclofenac],100
11,C[C@H](Nc1cc(-c2cnn(C)c2)cc(Nc2cnccn2)n1)c1ccc(F)cc1 [Ilginatinib (maleate)],100
12,OCc1cc([C@@H](O)CNCCCCCCOCCOCc2c(Cl)cccc2Cl)ccc1O [Vilanterol],99.9
13,N[C@@H]1CC[C@@H](c2ccc(Cl)c(Cl)c2)c2ccccc21 [Dasotraline (hydrochloride)],100
14,C#C[C@]1(O)CC[C@H]2[C@@H]3CCC4=CCCC[C@@H]4[C@H]3C(=C)C[C@@]21CC [Desogestrel],99.4
15,O=C(O)c1cc(F)c2nc(N3[C@@H]4CC[C@H]3C[C@@H](OCc3c(-c5ccccc5OC(F)(F)F)noc3C3CC3)C4)sc2c1 [Tropifexor],100
16,Cc1nc(C(=O)NCC(=O)O)c(O)c2ccc(Oc3ccccc3)cc12 [Roxadustat],99.9
17,Cc1ccc2c(=O)c3cccc(CC(=O)O)c3oc2c1C [Vadimezan],100
18,CN(C)C(=O)/C=C/CNCCOc1ccc(/C(=C(/CC(F)(F)F)c2ccccc2)c2ccc3[nH]nc(F)c3c2)cn1,100
19,CC(C)N(CCCCOCC(=O)NS(C)(=O)=O)c1cnc(-c2ccccc2)c(-c2ccccc2)n1 [Selexipag],100
